# From PubChem
# An excerpt weighted towards active compounds, which were near 3.9% of everything screened.
# Glyco luc inh – N-linked glycosylation inhibition | D54 ERlucT glycosylation luciferase reporter, 24 h; percent of 100 nM tunicamycin response | reporter increase, % at 12.5 µM | 360,000 tested, 0.23% active | AID 588692;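 active = mean luciferase reporter signal, scaled so untreated is 0 and the glycosylation-blocking control 100, at or above a set limit in every replicate; inconclusive = mean reaches the limit but not every replicate does; inactive = mean below the limit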;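 note: luciferase carries N-glycosylation sites so blocking glycosylation raises the light; 0% = median of neutral control wells and 100% = median of 100 nM tunicamycin wells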
# SUMO Mot1 rescue – SUMOylation pathway inhibition by Mot1-301 growth rescue; S. cerevisiae Mot1-301 growth rescue, ATP luminescence, 38.5C; percent above DMSO median, 100 means doubled; growth rescue, % at 18.8 µM; 320,000 tested, 1% active; AID 2716;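 active = every valid replicate shows activation above 250% relative to neutral control wells; inactive = the rest, any valid replicate at or below 250%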;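 note: OY570 slx delta 5 strain wells were the positive control but not used for scaling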
# CDK5 p35 inh – inhibitors of human CDK5/p35 kinase; Recombinant CDK5/p35, ADP-Glo luminescence, 60 min; AID 488839; inhibition, % at 10 µM; Q00535+Q15078; 330,000 tested, 0.01% active;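 active = highest replicate inhibition of at least 50% and at least 75% of replicates reaching 50%; inconclusive = only one of the two criteria met; inactive = both criteria failed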;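 note: plate controls were DMSO neutral control for no effect and GW8510 at 10 µM for full effect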
# ALR inh – blocks human ALR sulfhydryl oxidase activity; inhibition, % (concentration not given with the values); purified ALR, DTT oxidation, H2O2 HRP-luminol luminescence; P55789; 290,000 tested, 3.8% active; AID 485317;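 active = mean replicate inhibition above about 79%, with every replicate also reaching it, limit read from the data; inconclusive = only one of the two criteria met; inactive = mean below limit and not every replicate reaching it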
# NSD2 HMT inh – blocks human histone methyltransferase NSD2. O96028. NSD2 peptide methylation, AlphaScreen, 120 min. inhibition, % at 12.5 µM. 310,000 tested, 0.54% active; in the data active = inhibition above about 50%
# Target sequence (O96028 whole entry, looked up): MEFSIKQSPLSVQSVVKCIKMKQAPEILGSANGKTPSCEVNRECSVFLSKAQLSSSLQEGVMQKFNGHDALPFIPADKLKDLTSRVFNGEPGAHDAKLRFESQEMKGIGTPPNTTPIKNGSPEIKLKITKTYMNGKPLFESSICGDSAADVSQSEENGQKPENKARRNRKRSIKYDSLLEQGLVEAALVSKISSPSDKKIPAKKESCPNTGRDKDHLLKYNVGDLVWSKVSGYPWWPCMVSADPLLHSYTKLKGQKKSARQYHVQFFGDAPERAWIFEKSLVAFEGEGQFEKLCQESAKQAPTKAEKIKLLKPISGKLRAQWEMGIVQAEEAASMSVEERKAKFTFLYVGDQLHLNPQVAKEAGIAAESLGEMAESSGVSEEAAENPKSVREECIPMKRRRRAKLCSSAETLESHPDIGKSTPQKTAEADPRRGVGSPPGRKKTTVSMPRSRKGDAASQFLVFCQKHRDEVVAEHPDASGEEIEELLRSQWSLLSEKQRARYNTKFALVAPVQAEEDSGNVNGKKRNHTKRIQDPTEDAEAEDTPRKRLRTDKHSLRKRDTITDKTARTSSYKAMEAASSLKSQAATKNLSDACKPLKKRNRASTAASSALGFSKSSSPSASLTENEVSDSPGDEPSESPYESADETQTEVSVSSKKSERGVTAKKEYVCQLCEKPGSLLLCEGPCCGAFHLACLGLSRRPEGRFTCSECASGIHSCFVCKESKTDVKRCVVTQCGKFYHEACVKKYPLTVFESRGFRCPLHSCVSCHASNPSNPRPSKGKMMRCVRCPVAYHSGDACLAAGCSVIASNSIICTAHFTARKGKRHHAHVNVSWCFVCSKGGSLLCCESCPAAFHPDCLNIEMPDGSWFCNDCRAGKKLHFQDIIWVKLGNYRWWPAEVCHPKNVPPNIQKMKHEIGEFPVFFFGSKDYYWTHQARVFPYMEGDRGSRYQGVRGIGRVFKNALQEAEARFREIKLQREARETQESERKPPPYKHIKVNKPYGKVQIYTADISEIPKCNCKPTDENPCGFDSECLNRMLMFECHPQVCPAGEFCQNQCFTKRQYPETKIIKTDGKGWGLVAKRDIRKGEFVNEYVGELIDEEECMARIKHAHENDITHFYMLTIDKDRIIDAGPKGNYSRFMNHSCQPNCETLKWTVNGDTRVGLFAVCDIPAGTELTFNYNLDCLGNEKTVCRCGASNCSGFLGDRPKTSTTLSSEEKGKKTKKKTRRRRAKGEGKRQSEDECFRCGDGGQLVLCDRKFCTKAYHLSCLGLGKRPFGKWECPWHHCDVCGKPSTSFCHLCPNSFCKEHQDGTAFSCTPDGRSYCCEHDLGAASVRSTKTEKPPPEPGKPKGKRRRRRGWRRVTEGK
# CASP6 VEID inh – blocks human caspase-6 cleavage activity; P55212; purified caspase-6, Z-VEID-R110 cleavage fluorescence; inhibition, % at 12.5 µM; 350,000 tested, 0.53% active; AID 686996;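 active = mean inhibition across replicates at least about 35%, with every replicate also reaching that limit, limit read from the data; inconclusive = only one of the two criteria met; inactive = neither criterion met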;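 note: 0% = median of neutral control wells and 100% = no fluorescence left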
# Numbers without * were called inactive; u = inconclusive; x = no result given.
SMILES,Glyco luc inh,SUMO Mot1 rescue,CDK5 p35 inh,ALR inh,NSD2 HMT inh,CASP6 VEID inh
C[C@H](CO)N1C[C@H](C)[C@@H](CN(C)Cc2ccc3c(c2)OCCO3)OCc2cn(nn2)CCCC1=O,x,x,x,x,x,-2
C[C@H]1CN([C@@H](C)CO)C(=O)Cc2cc(NS(=O)(=O)c3ccc(F)cc3)ccc2O[C@@H]1CN(C)S(C)(=O)=O,x,x,x,x,x,-2
C[C@@H]1CN([C@H](C)CO)C(=O)c2cc(-c3cccc(C#N)c3)cnc2O[C@H]1CN(C)C(=O)C1CCOCC1,x,x,x,x,x,2
Cc1ccc(NC(NC(=O)c2cccs2)C(Cl)(Cl)Cl)cc1 (configuration not stated),-4,18,0,98*,0,x
Clc1ccccc1-c1ccc2ncnc(NCc3ccc4c(c3)OCO4)c2c1,-1,629*,1,-1,x,1
C[C@@H]1CN([C@H](C)CO)C(=O)c2cc(NS(C)(=O)=O)ccc2O[C@@H](C)CCCCO[C@H]1CN(C)C(=O)Nc1ccc2c(c1)OCO2,x,x,x,x,x,0
CC(C)C#Cc1ccc2c(c1)O[C@H](CN(C)C(=O)C1CC1)[C@@H](C)CN([C@H](C)CO)S2(=O)=O,x,x,x,x,x,-2
C[C@@H]1CN([C@@H](C)CO)C(=O)c2cc(NC(=O)Nc3ccc4c(c3)OCO4)ccc2O[C@@H]1CN(C)S(C)(=O)=O,x,x,x,x,x,0
COc1ccc2c(c1)c(C(=O)O)c(C)n2-c1ccccc1,0,-21,1,0,x,1
CCCNC(=O)N1[C@H](CO)[C@@H](c2ccccc2-c2ccc(C)cc2)[C@@H]1C#N,x,x,x,x,x,-2
O=C(NCC[C@@H]1CC[C@@H](NS(=O)(=O)c2ccc(F)cc2)[C@H](CO)O1)Nc1ccc(Cl)cc1,x,x,x,x,x,1
OCCNc1cc(-n2nc(-c3ccccc3)cc2-c2ccccc2)ncn1,-1,-2,-3,96*,-2,x
COc1ccc2c3c([nH]c2c1)[C@H](CO)N(C(=O)c1cccc(F)c1)CC31CN(C(=O)c2cccc(F)c2)C1,x,x,x,x,x,-3
O=C(O)C1Oc2cc3ccccc3cc2O1,1,-3,-2,16,20,55*
CC(=O)Oc1ccc(C(=O)OCC(=O)c2c(N)n(C)c(=O)n(C)c2=O)cc1OC(C)=O,2,-17,1,99*,8,20
O=C(C[C@@H]1C[C@H]2c3cc(NC(=O)Cc4ccncc4)ccc3O[C@H]2[C@H](CO)O1)NCCN1CCCCC1,x,x,x,x,x,7
CC1(C)CC(=O)C2=C(C1)OC(N)=C(C#N)C2c1cccs1 (configuration not stated),1,-17,1,96*,0,-1
CCCC(=O)N1CC2(CN(C(=O)NC(C)C)C2)c2c(n(C)c3cc(OC)ccc23)[C@@H]1CO,x,x,x,x,x,1
CCCNC(=O)N1CCC2(CC1)CN(C(=O)CC)[C@H](CO)c1[nH]c3cc(OC)ccc3c12,x,x,x,x,x,-1
C[C@@H](NC(=O)[C@H]1N[C@H]2c3ccc(-c4cccnc4)c(=O)n3C[C@H]2[C@@H]1CO)c1ccccc1,x,x,x,x,x,-1
CN(C)c1ccnc(Oc2ccc(C(C)(C)C)cc2)c1C#N,-9,356*,-1,-12,4,x
COc1ccc(N2CCN(CCCNC(=O)CCCn3c(=O)[nH]c4ccsc4c3=O)CC2)cc1,-3,-12,0,93*,x,x
C[C@H](CO)N1C[C@H](C)[C@@H](CN(C)S(=O)(=O)c2ccc(F)cc2)Oc2ccc(NS(C)(=O)=O)cc2CC1=O,x,x,x,x,x,44*
Cn1c(-c2ccc3nc(N)sc3c2)nc2cc(N)ccc21,2,12,0,99*,-7,x
COc1cc(/C=C2/NC(=O)N(Cc3ccccc3F)C2=O)ccc1O,10,-4,-2,99*,-1,-1
SMILES,Glyco luc inh,SUMO Mot1 rescue,CDK5 p35 inh,ALR inh,NSD2 HMT inh,CASP6 VEID inh
COc1c(O)c(=O)n2c3ccccc3c3ccnc1c32,3,-16,1,98*,x,1
Cc1[nH]cnc1CN1CCc2c(c3ccccc3n2C)C1=O,4,-3,0,-19,x,81*
COc1ccc(-c2oc3c(CC=C(C)C)c(O[C@@H]4O[C@H](CO)[C@@H](O)[C@H](O)[C@H]4O)cc(O)c3c(=O)c2O[C@@H]2O[C@@H](C)[C@H](O)[C@@H](O)[C@H]2O)cc1,x,12,x,17,x,x
COc1ccc(C(=O)Nc2ccccc2C(=O)Nc2ccccc2C(=O)O)cc1,-1,-12,0,98*,15,8
CNC(=O)C[C@@H]1CC[C@H]2[C@@H](COC[C@@H](O)CN2C(=O)c2ccc3c(c2)OCO3)O1,x,x,x,x,x,0
CC(Sc1nc(N)cc(=O)[nH]1)C(=O)Nc1sc2c(c1C#N)CCCC2 (configuration not stated),2,-6,-2,92*,3,2
C[C@@H]1CN([C@H](C)CO)C(=O)c2cc(NC(=O)Nc3ccc(C(F)(F)F)cc3)ccc2O[C@@H](C)CCCCO[C@H]1CN(C)S(=O)(=O)c1ccccc1,x,x,x,x,x,0
COc1ccc(-c2nc(C(N)=O)c3[nH]c(=O)n(-c4cccc(Cl)c4)c3n2)cc1OC,36*,x,-3,x,-1,x
O=C(C1CCCC1)N1CC[C@@H]2[C@H](CO)Nc3ccc(Br)cc3[C@@H]21,x,x,x,x,x,2
CS(=O)(=O)NN1C(=O)c2ccccc2NC1c1cccc(O)c1 (configuration not stated),1,2,1,0,-6,-3
CCOc1ccccc1Nc1nc2ccccc2[nH]1,-1,x,2,96*,1,x
CCc1nnc(NC(=O)CSc2nnnn2C)s1,1,2,4,99*,0,x
C[C@@H]1CN([C@@H](C)CO)C(=O)c2cc(C#CCc3ccccc3)cnc2O[C@@H]1CN(C)Cc1ccccc1,x,x,x,x,x,0
C[C@H](CO)N1C[C@H](C)[C@H](CN(C)Cc2ccc3c(c2)OCO3)Oc2ccc(NS(=O)(=O)c3ccccc3)cc2C1=O,x,x,x,x,x,0
O=C(O)c1ccc(N/N=C/C2=Cc3ccccc3OC2)cc1,0,0,-3,98*,x,13
CNC(=O)c1c(NC(=O)c2ccc(N3C(=O)CCC3=O)cc2)sc2c1CCCC2,-1,16,-2,97*,x,6
COc1ccc(NC2CCCN(C(=O)c3ccc4nccnc4c3)C2)cc1OC (configuration not stated),4,1,1,96*,32,3
CNc1ccc(/C=C/C(=O)c2cccc3ccccc23)cc1[N+](=O)[O-],46*,2,-1,x,2,2
O=C(NNc1nc2cc3c(cc2s1)OCO3)c1ccccc1,1,278,0,99*,x,5
O=C(NN1C(=O)/C(=C/c2ccc(O)cc2)SC1=S)c1cccc(O)c1,-2,-6,1,99*,13,2
O=C(Nc1ccc(N2CCOCC2)c2nonc12)C1CCCC1,0,412,-1,-20,37,x
CN(C)c1ccc(C2Nc3ccccc3C(=O)N2CCCN2CCOCC2)cc1 (configuration not stated),-1,-15,-1,99*,11,-2
COCC(=O)N1CC(=O)N2[C@H](CO)[C@H](c3ccc(-c4ccncc4)cc3)[C@@H]2C1,x,x,x,x,x,-1
